Assay outcomes from PubChem.
Compounds with a hit are over-represented: about 2.7% of the library has one in this group of screens.
KDM5B inh: inhibitors of human KDM5B histone demethylase | Q9UGL1 | KDM5B demethylase, FDH-coupled NADH fluorescence (FDH is formaldehyde dehydrogenase) | Potency, µM (top dose mostly 57.7 µM), usual class: inhibitors | 220,000 compounds, 2.6% hits; active = well fitted inhibition curve with a large enough effect; inconclusive = small, poorly fitted or top-dose-only effect; inactive = no such curve, though single readings can be large or run the other way; note: potency is the fitted concentration of half-maximal effect; 0% is about no effect; nearly all actives have a fitted effect of over 70% in size
Target sequence (Q9UGL1 whole entry, looked up): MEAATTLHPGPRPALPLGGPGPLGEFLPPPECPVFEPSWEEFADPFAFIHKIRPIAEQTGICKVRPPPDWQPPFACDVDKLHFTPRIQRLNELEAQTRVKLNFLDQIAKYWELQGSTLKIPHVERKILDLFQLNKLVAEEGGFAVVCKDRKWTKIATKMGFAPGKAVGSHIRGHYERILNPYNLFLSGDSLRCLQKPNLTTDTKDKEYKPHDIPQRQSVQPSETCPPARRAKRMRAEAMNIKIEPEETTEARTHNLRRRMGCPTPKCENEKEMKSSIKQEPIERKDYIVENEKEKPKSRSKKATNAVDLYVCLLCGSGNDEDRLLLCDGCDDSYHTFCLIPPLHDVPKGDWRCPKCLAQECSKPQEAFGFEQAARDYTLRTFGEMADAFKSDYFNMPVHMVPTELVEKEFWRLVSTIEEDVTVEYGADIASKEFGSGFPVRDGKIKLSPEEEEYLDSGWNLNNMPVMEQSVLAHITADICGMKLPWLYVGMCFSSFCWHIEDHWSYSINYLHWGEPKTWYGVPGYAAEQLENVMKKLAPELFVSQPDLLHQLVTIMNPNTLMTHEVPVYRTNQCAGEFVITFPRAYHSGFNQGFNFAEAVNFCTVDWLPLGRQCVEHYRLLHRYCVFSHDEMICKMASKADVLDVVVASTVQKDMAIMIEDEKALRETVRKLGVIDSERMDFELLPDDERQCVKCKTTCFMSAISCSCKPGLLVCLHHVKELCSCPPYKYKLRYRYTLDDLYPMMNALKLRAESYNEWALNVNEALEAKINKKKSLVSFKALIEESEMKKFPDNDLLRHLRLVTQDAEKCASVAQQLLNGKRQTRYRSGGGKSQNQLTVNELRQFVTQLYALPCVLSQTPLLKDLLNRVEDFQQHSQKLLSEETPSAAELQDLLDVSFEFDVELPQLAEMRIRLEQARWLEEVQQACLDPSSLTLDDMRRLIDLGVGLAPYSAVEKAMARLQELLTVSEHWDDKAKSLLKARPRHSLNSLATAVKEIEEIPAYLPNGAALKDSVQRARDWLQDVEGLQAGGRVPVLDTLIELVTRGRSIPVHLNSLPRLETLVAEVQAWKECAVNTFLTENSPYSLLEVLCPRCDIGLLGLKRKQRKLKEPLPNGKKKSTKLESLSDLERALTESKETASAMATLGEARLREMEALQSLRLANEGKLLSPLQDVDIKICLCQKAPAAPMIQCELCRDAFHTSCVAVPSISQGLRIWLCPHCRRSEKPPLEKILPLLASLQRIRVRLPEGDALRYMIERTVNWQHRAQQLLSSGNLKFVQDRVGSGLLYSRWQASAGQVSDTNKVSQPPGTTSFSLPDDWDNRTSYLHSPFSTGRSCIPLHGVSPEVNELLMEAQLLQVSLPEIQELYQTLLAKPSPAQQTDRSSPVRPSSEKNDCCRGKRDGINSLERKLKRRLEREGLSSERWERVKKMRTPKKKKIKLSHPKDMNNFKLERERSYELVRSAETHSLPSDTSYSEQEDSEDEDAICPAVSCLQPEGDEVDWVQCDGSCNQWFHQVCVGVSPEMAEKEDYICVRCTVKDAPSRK
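Here, H3K4me3 peptide (12.5 µM in substrate mix) is demethylated by KDM5BΔAP, 200 nM final, after 10 min compound exposure. Formaldehyde product is coupled through FDH (0.25 U/mL in mix) to NADH fluorescence; 30-min ΔRFU feeds dose-response curves.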
IP6K1 inh: inhibitors of human IP6K1 | 140,000 compounds, 0.81% hits | AID 1645851 | activity change, % (series mostly up to about 58 µM) | IP6K1 kinase, ADP-Glo luminescence, 2 h; hits give low values; in the data active = activity change below about -25%; note: % is set by controls: 0 for no effect and ±100 for the full control effect
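ADP-Glo luminescence measures ADP made by human IP6K1 during a 2 h RT reaction with ATP/IP6 (mix at 1.3 mM/130 uM); top library doses 57.5 and 19.1 uM final.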
The depositor's hits bear a star; i = inactive; ? = inconclusive; nt = no result shown.

SMILES | KDM5B inh | IP6K1 inh
CC(C)C[C@@H]1N[C@H](C(=O)N2CCN(C)CC2)Cc2c[nH]c3cccc1c23 | 32µM* | 4
CCCCn1c(N)c(N(CC)C(=O)c2cc(-c3ccc(OC)cc3)nc3ccccc23)c(=O)[nH]c1=O | i | nt
O=C(CCCc1c[nH]c2ccccc12)N1CCN(CC(=O)N2CCCCCC2)CC1 | i | nt
CCCCNC(=O)Cc1csc2nc(C)c(-c3cc(C)n(-c4cccc(C)c4)n3)c(=O)n12 | ? | 7
CCCNC(=O)c1cc2c(=O)[nH]c(-c3ccccc3)cn2n1 | 25µM* | 9
COc1cccc(NC(=O)c2cnc3c(c2)N(C(=O)Cc2ccccc2OC)CCC3)c1 | i | 14
COc1ccc(-c2cc(-c3ccncc3)cn3cncc23)cc1 | 40µM* | -13
COCC(=O)NC[C@@H]1C=C(C)[C@H](CC(=O)N2CCN(c3ccccn3)CC2)C[C@H]1C(C)C | 32µM* | 13
Cn1ncc2c(C(=O)N3CCN(Cc4ccccc4)CC3)cc(-c3ccc(Cl)cc3Cl)nc21 | nt | -4
CCn1c(CNC(C)c2ccc(F)cc2)nc2cc(S(=O)(=O)N3CCCCC3)ccc21 (configuration not stated) | i | nt
Nc1ccccc1NC(=O)c1ccc(CNc2nccc(-c3cccnc3)n2)cc1 | nt | -12
CC(=O)N1CCC(N2CCC[C@H]2c2nc(-c3ccnc(N4CCC(C(N)=O)CC4)c3)no2)CC1 | 22µM* | 13
Cc1ccc2c(C(=O)NCCc3cccnc3)cc(NC(=O)C(C)C)cc2n1 | 20µM* | 17
O=C(O)C1CCCN(C(=O)c2ccoc2)C1 (configuration not stated) | i | nt
O=C(Nc1ccc(-c2nnc3n2CCCC3)cc1)c1ccc2ccccc2n1 | ? | -2
COc1ccc(C(=O)NC2CCc3nn(CC4CC4)c(=O)n3CC2)c(C)c1 (configuration not stated) | i | -8
CSCC(=O)Nc1ccc2n(c1=O)C[C@H]1C[C@@H]2CN(C(=O)c2ccc(-c3ccccc3)cc2)C1 | i | -3
CCCNC(=O)N1CCN2C(=O)c3cc(-c4cccc(C(F)(F)F)c4)ccc3NC(=O)[C@@H]2C1 | 32µM* | 2
CCNC(=O)CC1COc2ccc(C(=O)NCCOC)cc2N1C (configuration not stated) | 32µM* | -3
CCCc1noc(-c2cccn3c(CNC(=O)CCc4ccccc4)nnc23)n1 | 18µM* | 1
O=C(N/N=C/c1c2ccccc2cc2ccccc12)C1CC1 | i | nt
COCCOc1ncccc1-c1noc([C@@H]2CCCN2CC2CC2)n1 | ? | 22
Cn1ncc2c(C(=O)N3CCN(Cc4ccccc4)CC3)cc(-c3ccc(Cl)cc3)nc21 | nt | -1
Cn1cccc1C(=O)N[C@H]1C[C@H]2C(=O)Nc3ccc(/C=C/c4ccccc4)cc3C(=O)N2C1 | ? | 6
O=C1OCCCN1CCNc1ccc(-c2nc(-c3ccccc3F)no2)cn1 | 28µM* | 3
SMILES | KDM5B inh | IP6K1 inh
COc1ccc(OCC2(C)COc3ccc(C(=O)NC4CCC(O)CC4)cc3N2)cc1 (configuration not stated) | 32µM* | -15
COc1cc(CNC(=O)c2nc3nc(-c4ccccc4)c(Cl)cc3n2C)cc(OC)c1 | 35µM* | 14
Cc1cc(/C=C/c2nc3ccccc3s2)cc(C)c1O | i | nt
Cc1nc(NC(=O)c2csc3ccccc23)sc1C(=O)N(C)C | i | nt
COC(=O)c1cc(-c2ccc(OC)c(OC)c2)nc2ccccc12 | i | nt
COc1cc(F)ccc1-c1nc(-c2c(C)noc2C)cc2c1cc(C)n2C | i | -5
CN(C)CC(=O)N1CCC2(C1)CN(C)c1ccc(C(=O)NCc3ccccc3)cc12 (configuration not stated) | 35µM* | 7
COc1ccc(CN2CC[C@H](c3nnc(-c4ccncc4)o3)C2)cc1 | i | 1
CN1CCC2(C1)CN(CC1CC1)c1ccc(C(=O)Nc3ccccc3)cc12 (configuration not stated) | ? | 8
CCCCC(=O)N(C)C(c1ccccc1)c1c[nH]c2ccccc12 (configuration not stated) | i | nt
COc1ccccc1-c1nnc2n1C(C(=O)NCCc1ccc(Cl)cc1)CC2 (configuration not stated) | i | 10
O=C(O)c1ccc(CN2CCC[C@H]2c2nc(-c3ccc(-n4ccnc4)nc3)no2)cc1 | i | 4
CN(Cc1ccccc1)C(=O)c1cc(-c2ccncc2)nc2ccccc12 | i | nt
COCCNc1ncccc1-c1noc([C@@H]2CCCN2CC(C)(C)C)n1 | 35µM* | 23
O=C(CC1=CCCCC1)N1C[C@@H](CO)[C@H](c2nc(C3CC3)no2)C1 | i | -9
CCc1ccc(CN2CCC(CNC(=O)c3ccc(C)nc3)C2)nc1 (configuration not stated) | 16µM* | 0
Cc1ccc2[nH]c(=O)c(CCC(=O)N3CCN(CC(C)C)CC3)cc2c1 | 22µM* | 29
COCc1ccc2c(c1)c(OC(C)(C)C(=O)NC(C)C)nn2Cc1cccc(OC)c1 | 35µM* | -8
Cc1ccc(-c2noc(CCCC(=O)N3CCc4nc5cc[nH]n5c(=O)c4C3)n2)cc1 | ? | 10
CN(CCOC(=O)c1ccccc1F)C(C)(C)C | i | nt
CN(CCc1ccccn1)C(=O)CCC[C@@H]1[C@H]2CCCN3CCC[C@@H](CN1Cc1cccnc1)[C@@H]23 | ? | 7
CC1(c2ccccc2)N(Cc2ccccc2)C(=O)OC12CCN(Cc1ccccn1)CC2 (configuration not stated) | i | -1
O[C@@H]1C[C@@H](c2nc(-c3ccccn3)no2)N(Cc2cc3ccccc3o2)C1 | 32µM* | 12
c1ccc(CN2CC(CNc3cccnc3)C3(C2)CN(c2ccccc2)C3)cc1 (configuration not stated) | ? | -8
COc1cccc([S+](=O)([O-])N2CCC(c3nnc4n3C(C(=O)O)CC4)CC2)c1 (configuration not stated) | 79µM* | -5
SMILES | KDM5B inh | IP6K1 inh
Cc1ccc2c(CSc3nnnn3C3CC3)cc(=O)oc2c1C | i | nt
Cc1nn2c(c1-c1ccccc1Oc1ccccc1)N(Cc1ccccc1O)CCC2 | 28µM* | 15
Cc1ccc(-c2cc(C(=O)N3CCN(c4ccccc4)CC3)c3ccccc3n2)cc1C | ? | -3
CCCNC(=O)N1CC[C@@H](CC(=O)O)[C@@H](CC2=NCCc3cc(F)ccc32)C1 | 32µM* | 2
Cn1c(Cl)nc2c1c(=O)n(Cc1cccc(Cl)c1)c(=O)n2C | i | nt
Cc1c(C(=O)CSc2nnc(C3CC3)n2C2CC2)oc2ccccc12 | i | nt
CC(C)CNc1ccc2c(n1)C(C)(C(=O)N1CCC1)CN(Cc1ccccc1)C2 (configuration not stated) | 28µM* | 4
COc1ccc(-c2cn3cc(C(=O)NCc4ccc(F)c(F)c4)nc3s2)cc1 | nt | 11
COc1ccc(Nc2ncc(-c3cnn(C)c3)c3c2OCC3)cc1 | 35µM* | -18
O=C(NCC1CCCCCC1)C1CCCN(c2nccc(Nc3ccccc3F)n2)C1 (configuration not stated) | nt | 6
COC(=O)CNC(=O)c1nc(-c2ccccc2OC)c2ccccn12 | 89µM* | 13
N#Cc1ccc(-c2cccnc2)nc1SCC(=O)c1ccccc1 | i | nt
